The list is not random: actives were taken first. Their share in the collection is about 2.5%.
PAX8 reporter = PAX8 transcriptional activity inhibition; RMG-I TPO-luciferase reporter, SteadyGlo, 24 h; inhibition, % at 12.6 µM; 1.2% of 360,000 active;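 active means mean replicate inhibition at least 60% with every replicate also reaching 60%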;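 further: luciferase light reporting Pax8 driven TPO promoter activity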
CFTR F508del cor = CFTR F508del correction in bronchial cells; 0.36% of 350,000 active; activity (quench increase), % at 7.58 µM; CFBE cells, YFP halide quenching; stimulated with forskolin plus potentiator P3; % fluorescence drop versus neutral controls;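 active means mean added fluorescence quench of at least 8% versus neutral control, with both replicates also reaching 8%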;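 further: cells transiently co-express mutant CFTR-F508del with the halide-sensitive YFP; corrector assay measuring rescue of mutant channel to the surface after 24 h compound exposure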
FXN GAA850 act = activators of GAA850 frataxin (FXN) promoter. activation, % at 6 µM. HEK293 lucGAA850 FXN promoter luciferase reporter, 24 h; percent of 10 µM SAHA response. 0.56% of 360,000 active;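 active means activation above the average of all compounds screened plus 3 SD, cutoff fixed separately per campaign, cut at about 7.5% in these data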
HIV Env fusion = HIV envelope-mediated fusion inhibition | 1.1% of 360,000 active | inhibition, % at 12.3 µM | AID 651610 | HeLa-JRFL Env/CEM21 cell fusion, luciferase;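 active means mean replicate inhibition score of at least 50 and every replicate individually at or above 50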
EWS-Fli block = blocks EWS/Fli oncoprotein-driven transcription; A673 NR0B1-luciferase reporter, viability-normalised; inhibition, % at 12.6 µM; 0.67% of 350,000 active; AID 651661;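 active means mean inhibition of at least 50% after viability correction, with every replicate also passing that limit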;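 further: firefly luciferase signal divided by Alamar Blue viability fluorescence both relative to DMSO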
Of the large screens only hits and unclear results are named; the others gave an inactive call; [ ] = another dose, or the depositor's remark.

C[C@@H]1CCCCO[C@@H](CN(C)C(=O)Nc2ccccc2)[C@H](C)CN([C@H](C)CO)C(=O)c2cc(N(C)C)ccc2O1	none (no result: FXN GAA850 act)
O=C(Nc1ccc(Cl)cn1)C1CCCN1S(=O)(=O)c1cccc2ccccc12 (centres undefined)	HIV Env fusion 70 (no result: PAX8 reporter, CFTR F508del cor, EWS-Fli block)
CCOC(=O)C1(N(CC)CC)Sc2cc(C)ccc2NC1=O (centres undefined)	none (no result: CFTR F508del cor, EWS-Fli block)
C[C@H](CO)N1C[C@H](C)[C@H](CN(C)C(=O)C2CCCCC2)Oc2cc(Br)ccc2S1(=O)=O	HIV Env fusion 55[16.7 µM] (no result: PAX8 reporter, FXN GAA850 act)
C[C@H]1CN([C@@H](C)CO)C(=O)c2cc(NC(=O)Nc3ccc(F)cc3)ccc2O[C@@H]1CN(C)C(=O)Nc1cccc2ccccc12	none (no result: FXN GAA850 act, HIV Env fusion)
C[C@@H]1CN([C@@H](C)CO)C(=O)c2cc(C#CCc3ccccc3)cnc2O[C@@H]1CN(C)Cc1ccccc1	none (no result: FXN GAA850 act, HIV Env fusion)
CCCNC(=O)C[C@@H]1CC[C@@H]2[C@H](COC[C@@H](O)CN2C(=O)c2ccc(F)cc2)O1	none (no result: FXN GAA850 act)
OC[C@H]1[C@@H](c2ccccc2)C2(CN(Cc3nccs3)C2)N1CCC(F)(F)F	none (no result: FXN GAA850 act, HIV Env fusion)
Cc1noc(C)c1NC(=O)Nc1ccc2c(c1)C(=O)N([C@H](C)CO)C[C@H](C)[C@H](CN(C)CC1CC1)O2	none (no result: PAX8 reporter, FXN GAA850 act)
O=C(Nc1nc(-c2ccccn2)cs1)c1ccc([N+](=O)[O-])o1	PAX8 reporter 79.8
O=C(Nc1cccc(Cl)c1)N[C@H]1CC[C@@H](CCn2cc(Cc3ccccc3)nn2)O[C@H]1CO	none (no result: FXN GAA850 act)
N#C/C(=C/c1ccc(N2CCOCC2)o1)c1nc2ccccc2[nH]1	none (no result: PAX8 reporter, CFTR F508del cor, HIV Env fusion, EWS-Fli block)
Nc1nc(=S)c2ncn(C3OC(CO)C(O)C3O)c2[nH]1 (centres undefined)	none
CC(C)(C)C(=O)/C(=C/c1ccncc1)n1cncn1	PAX8 reporter 69.7
COc1cccc(C#Cc2ccc([C@@H]3[C@@H](C#N)N(C(=O)C4CCC4)[C@@H]3CO)cc2)c1	none (no result: FXN GAA850 act)
Cc1nn(Cc2ccc(Cl)cc2)c(C)c1NC(=O)c1noc2c1CCCCC2	none (no result: PAX8 reporter, HIV Env fusion)
CN(C)C(=S)SCC(=O)Nc1ccc(Cl)cc1Cl	EWS-Fli block 75 (no result: CFTR F508del cor)
C=C(C)C(=O)OC1(C(F)(F)F)Oc2cc(C)ccc2NC1=O (centres undefined)	PAX8 reporter 93.0 (no result: CFTR F508del cor, EWS-Fli block)
CCOC(=O)c1sc(NC(=O)CSc2nc3cccnc3n2C)nc1C	none
O=C(C[C@H]1CC[C@@H]2[C@H](COC[C@@H](O)CN2S(=O)(=O)c2cccc(Cl)c2)O1)Nc1ccc(-c2ccccc2)cc1	PAX8 reporter 106 (no result: FXN GAA850 act, HIV Env fusion)
O=C(C[C@H]1CC[C@@H](NC(=O)c2cccc(F)c2)[C@H](CO)O1)NCc1ccc(Oc2ccccc2)cc1	HIV Env fusion 68.7[16.7 µM] (no result: FXN GAA850 act)
CCN(CC)CCNCc1cc(Cl)c(OCC(=O)Nc2ccccc2)c(OC)c1	none
COc1ccc(CN(C(=O)CSc2nnc(-c3c[nH]c4ccccc34)o2)c2ccc(F)cc2)cc1OC	PAX8 reporter 81.2 (no result: CFTR F508del cor, EWS-Fli block)
Cc1ccc(S(=O)(=O)Nc2ccc3c(c2)C(=O)N([C@H](C)CO)C[C@@H](C)[C@@H](CN(C)Cc2ccccc2)OCCCC[C@@H](C)O3)cc1	none (no result: FXN GAA850 act)
CCOC(=O)c1cccc(NC(=O)Nc2ccc(OCC)cc2)c1	EWS-Fli block 84.0
CCCn1c2ccccc2c2nc3ccccc3nc21	none (no result: CFTR F508del cor, EWS-Fli block)
COc1cccc(C(=O)N/N=C(/CCC(=O)O)c2ccccc2)c1	none (no result: CFTR F508del cor)
O=C(C[C@@H]1CC[C@H]2[C@@H](COC[C@@H](O)CN2S(=O)(=O)c2ccccc2)O1)Nc1ccccc1	none (no result: FXN GAA850 act, HIV Env fusion)
CN1c2ccc(-c3ccc(C#N)cc3)cc2[C@@H]2[C@@H](CCN2C(=O)NC2CCCCC2)[C@@H]1CO	PAX8 reporter 88 (no result: FXN GAA850 act)
O=C(Cc1ccccn1)NCC[C@@H]1CC[C@H](NS(=O)(=O)c2ccc(F)cc2)[C@H](CO)O1	none (no result: FXN GAA850 act)
CCOc1ccc2c(c1)C(C)=CC(C)(C)N2S(=O)(=O)c1ccc(C)cc1	PAX8 reporter 82
O=C(CCS(=O)(=O)c1ccccc1)N(CCCN1CCOCC1)c1nc2c(F)cccc2s1	none
CO[C@H]1CN(C)C(=O)c2ccc(NC(=O)Nc3c(C)noc3C)cc2OC[C@H](C)N(CC2CC2)C[C@@H]1C	none (no result: FXN GAA850 act, HIV Env fusion, EWS-Fli block)

Assay outcomes (PubChem BioAssay)
